In PubChem BioAssay:
For some assays here: Results with a measured potency or affinity are listed apart. Results filed as inconclusive are left out. This is one part of the list. Calls of active or inactive are those of the source. Unless noted, no rule for the calls is given here.

Experiments:
[1] = RMG-1 ovarian cancer cell viability loss – cherry-pick, dose response (AID 687029;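 active = signal drop whose fitted half-maximal concentration is at most twice the top valid dose, in every test run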;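 also: cells exposed to compound for 96 hours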)
[2] = IOSE-T80 viability loss, PAX8-independent line – cell-based, cherry-pick, selectivity assay for PAX8 inhibitor project, dose response (AID 687032;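 active = fitted half-maximal concentration for viability loss no higher than twice the top valid dose, in every repeat run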;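 also: cells exposed to compound for 96 h before reading; 0% = neutral control wells and -100% = 2 µM mitoxantrone kill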)
[3] = general cell-killing toxicity readout – plate reader, dry powder samples, cytotoxicity control for PAX8 inhibitor project, dose response (AID 743021)
[4] = A2780 cell killing – plate reader, dry powder samples, cytotoxicity control, dose response (AID 743046);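 also: 0% = neutral control wells and -100% = cytotoxic reference compound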
[5] = IGROV1 cell killing – plate reader, dry powder samples, PAX8 inhibitor project, dose response (AID 743043);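 also: more negative means fewer viable cells or more cytotoxicity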
[6] = OVCAR-3 cell viability loss – plate reader, dry powder samples, PAX8 inhibitor project, dose response (AID 743044); conditions: max activity: at 35 µM, active compounds read low unless noted
[7] = toxicity toward immortalized ovarian surface epithelium – cell-based, plate reader, dry powder samples, cytotoxicity control for PAX8 inhibitor project, dose response (AID 743045);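 also: 0% = neutral control median and -100% = positive control median; more negative values mean more cell killing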
[8] = OVCAR8 cell viability loss – plate reader, dry powder samples, PAX8 project, dose response (AID 743197)
[9] = small-molecule DNA binding by polarization – biochemical, fluorescence polarization, cherry-pick, counter-screen for EWS/Fli inhibitor project, dose response (AID 720586;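 active = fitted curve reaches a 35% signal fall AC35 below twice the sample's top valid tested dose, actives reach about 48 µM in these data; inactive = the rest, including activity in the rising direction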;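 also: 0% = neutral control median and -100% = 10 µM mitoxantrone control median; lower polarization ratio signals compound binding to DNA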)
[10] = A549 cell cytotoxicity, dose response, cytotoxicity control, plate reader, cherry-pick, antagonist series (AID 743412);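 also: 0% = neutral control wells and -100% = positive control wells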
[11] = toxicity toward HepG2 liver cells – cell-based, plate reader, cherry-pick, antagonist series, cytotoxicity control, dose response (AID 743416);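 also: 0% = neutral control wells and -100% = positive control wells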
[12] = CMV-driven luciferase expression suppression in HEK293 – cell-based, luminescence, dry powder, counter-screen for Pax8 inhibitor project, dose response (AID 743020;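 active = signal-lowering compounds whose fitted half-maximal concentration is at or below twice the top tested dose in every run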;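 also: HEK293 cells stably expressing the CMV luciferase reporter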)

N#C[C@@H]1[C@@H](c2ccc(C#Cc3ccccc3F)cc2)[C@H](CO)N1C(=O)C1CCCCC1
inactive: outcome [1] | outcome [2] | outcome [3] | outcome [4]

O=C(C1CC1)N1C[C@@H]2N[C@H](C1)C2c1ccc(-c2cccc(F)c2)cc1 (some centres undefined)
inactive: outcome [1] | outcome [2] | outcome [3] | outcome [4]

C[C@@H]1CN([C@H](C)CO)C(=O)c2cc(NS(=O)(=O)c3ccccc3)ccc2O[C@@H](C)CCCCO[C@H]1CN(C)Cc1ccc(C(F)(F)F)cc1
inactive: outcome [1] | outcome [2] | outcome [3] | outcome [4]

C[C@@H]1CN([C@@H](C)CO)C(=O)Cc2cc(NC(=O)Cc3ccccc3)ccc2O[C@H]1CN(C)Cc1ccc(-c2ccccc2)cc1
inactive: outcome [1] | outcome [2] | outcome [5] | max activity [6] -33% | outcome [7] | outcome [4] | outcome [8]

C[C@H](CO)N1C[C@H](C)[C@H](CN(C)Cc2ccc3c(c2)OCO3)OCCCC[C@H](C)Oc2ccc(NC(=O)Nc3ccc(C(F)(F)F)cc3)cc2C1=O
inactive: outcome [1] | outcome [2] | outcome [5] | max activity [6] -20.3% [at 0.26 µM, active compounds read low] | outcome [7] | outcome [4] | outcome [8]

COc1ccc(S(=O)(=O)Nc2ccc3c(c2)C(=O)N([C@@H](C)CO)C[C@@H](C)[C@H](CN(C)Cc2ccc(C(F)(F)F)cc2)OCCCC[C@H](C)O3)cc1
inactive: outcome [1] | outcome [2] | outcome [5] | max activity [6] -37.4% | outcome [7] | outcome [4] | outcome [8]

Oc1c(Cl)cc(Cl)c(Cl)c1Cc1c(O)c(Cl)cc(Cl)c1Cl
inactive: outcome [1] | AC35 [9] | outcome [3]

COc1ccc(CN(C)C[C@@H]2OCCCC[C@H](C)Oc3ccc(NC(=O)Nc4ccc(C(F)(F)F)cc4)cc3C(=O)N([C@@H](C)CO)C[C@H]2C)cc1
inactive: outcome [1] | outcome [2] | outcome [5] | outcome [7]

C[C@H]1CCCCO[C@H](CN(C)S(=O)(=O)c2ccccc2)[C@@H](C)CN([C@@H](C)CO)C(=O)c2cc(NS(=O)(=O)c3ccc(Cl)cc3)ccc2O1
inactive: outcome [1] | outcome [2] | outcome [5] | outcome [7]

C[C@@H]1CCCCO[C@H](CN(C)Cc2ccc(Cl)c(Cl)c2)[C@@H](C)CN([C@@H](C)CO)C(=O)c2cc(NS(=O)(=O)c3ccccc3)ccc2O1
inactive: outcome [1] | outcome [2] | outcome [7] | outcome [4] | outcome [8]

Cc1ccc2nc(-c3ccc(Br)cc3)cn2c1
inactive: outcome [1] | outcome [2] | outcome [10] | outcome [11]

C[C@H](CO)N1C[C@H](C)[C@@H](CN(C)Cc2ccc(C(F)(F)F)cc2)OCCCC[C@H](C)Oc2ccc(NS(=O)(=O)c3ccc(F)cc3)cc2C1=O
inactive: outcome [1] | outcome [2] | outcome [7] | outcome [8]

COc1ccc(S(=O)(=O)Nc2ccc3c(c2)C(=O)N([C@H](C)CO)C[C@H](C)[C@@H](CN(C)S(=O)(=O)c2ccc(Cl)cc2)OCCCC[C@H](C)O3)cc1
inactive: outcome [1] | outcome [2] | outcome [7]

N#C[C@H]1[C@H](c2ccc(C#Cc3ccccc3F)cc2)[C@H](CO)N1C(=O)C1CCC1
inactive: outcome [1] | outcome [2] | outcome [5] | outcome [7] | outcome [4] | outcome [8]

COc1cccc(C#Cc2ccc([C@H]3[C@@H](CO)N(C(=O)c4ccccn4)[C@H]3C#N)cc2)c1
inactive: outcome [1] | outcome [2] | outcome [7] | outcome [4]

COc1ccc(NC(=O)Nc2ccc3c(c2)C(=O)N([C@H](C)CO)C[C@H](C)[C@H](CN(C)Cc2ccc(C(F)(F)F)cc2)OCCCC[C@H](C)O3)cc1
inactive: outcome [1] | outcome [2] | outcome [7] | outcome [4]

COc1ccccc1C#Cc1ccc([C@H]2[C@H](C#N)N(C(=O)C3CC3)[C@H]2CO)cc1
inactive: outcome [1] | outcome [2] | outcome [5] | outcome [7]

COc1ccccc1C#Cc1ccc([C@H]2[C@H](C#N)N(C(=O)C3CCC3)[C@H]2CO)cc1
inactive: outcome [1] | outcome [2] | outcome [5] | outcome [4]

CCCCCCCCn1c2c(c(=N)c3c1CCC3)CCCC2
inactive: outcome [1] | AC35 [9] | outcome [12] | outcome [3]

Cc1ccc(S(=O)(=O)Nc2ccc3c(c2)C(=O)N([C@H](C)CO)C[C@@H](C)[C@@H](CN(C)Cc2ccc(C(F)(F)F)cc2)OCCCC[C@H](C)O3)cc1
inactive: outcome [1] | outcome [2] | outcome [3] | outcome [7] | outcome [8]

O=C1CN(S(=O)(=O)Cc2ccccc2)C[C@H]2[C@H](c3ccc(C#Cc4ccc(F)cc4)cc3)[C@H](CO)N12
inactive: outcome [1] | outcome [2] | outcome [5] | outcome [7] | outcome [4] | outcome [8]

O=C(C[C@@H]1C[C@@H]2c3cc(NS(=O)(=O)c4ccc(F)cc4)ccc3O[C@@H]2[C@@H](CO)O1)NCc1ccc(Oc2ccccc2)cc1
inactive: outcome [1] | outcome [2] | outcome [5] | outcome [7]

COc1ccc(S(=O)(=O)N(C)C[C@@H]2OCCCC[C@H](C)Oc3ccc(NS(=O)(=O)c4ccc(Cl)cc4)cc3C(=O)N([C@H](C)CO)C[C@@H]2C)cc1
inactive: outcome [1] | outcome [2] | outcome [5] | outcome [7] | outcome [4] | outcome [8]

Cc1ccc(S(=O)(=O)Nc2ccc3c(c2)C(=O)N([C@H](C)CO)C[C@@H](C)[C@H](CN(C)Cc2ccc(C(F)(F)F)cc2)OCCCC[C@H](C)O3)cc1
inactive: outcome [1] | outcome [2] | outcome [7]

CC(C)=CCNc1ncnc2c1c(C#N)cn2C1OC(CO)C(O)C1O (centres undefined)
inactive: outcome [1] | outcome [12] | outcome [3]

NC1=C(Cl)C(=O)c2ccc(S(N)(=O)=O)cc2C1=O
inactive: outcome [1] | outcome [12]

O=[N+]([O-])c1c(Nc2cccc(O)c2)cc(Cl)c2nonc12
inactive: outcome [1] | outcome [12]

C(=N\Nc1nc2ccccc2s1)/c1ccccn1
inactive: outcome [1] | outcome [12]
